Calls of active or inactive are those of the source.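 The calls were made as follows, unless noted: active = compound raises insulin release from rat beta cells at 5 mM glucose, no numeric limit stated; inactive = the rest.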
Key:
[1] = Wnt pathway potentiators raising nuclear beta-catenin – imaging, WNT3A-conditioned medium, mouse C2C12, NPC library, primary screen (AID 1117326; in the data active = nuclear beta-catenin stimulation mostly above about 4.2%, no sharp cut-off; inactive = mostly below about 10%; also: reference of the scale not given here); settings: stronger effect = higher value
[2] = stimulators of insulin release from INS-1E, primary screen, cell-based, 5 mM glucose, NPC library (AID 1117329); settings: rat INS-1E insulin secretion, at 10 µM, stronger effect = higher value; also: reference of the scale not given here
[3] = growth inhibition of GSK3B-pretreated HCT116 cells – cell-based, CellTiter-Glo, 0.2 to 20 µM (AID 1117336;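 active = compounds lowering colon cancer cell viability after pretreatment blocking the GSK3B kinase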); settings: HCT116 viability after GSK3B inhibitor, at 20 µM, stronger effect = higher value
[4] = inhibition of endothelial tube formation, primary screen, imaging, VEGF stimulated, CD31 staining, tube area, NPC library (AID 1117340;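 active = compound that reduces growth-factor-driven endothelial tube area in a mixed cell culture, no cutoff stated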); settings: VEGF-stimulated ADSC/ECFC co-culture, at 10 µM, stronger effect = higher value
[5] = GLP1 release stimulators, primary, NCI-H716, NPC library (AID 1117341;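 active = compound raises GLP1 secretion from the human gut endocrine cells, with no numeric limit stated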; also: reference of the scale not given here); settings: NCI-H716 cells, at 10 µM, stronger effect = higher value
[6] = HCT116 colon cancer cell growth inhibition, primary screen, CellTiter-Glo luminescence, NPC library (AID 1117342;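 active = compounds that lower survival of HCT116 colon cancer cells in the luminescence readout, no numeric limit stated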); settings: at 20 µM (top of the series)
[7] = reduced SW480 viability measured with CellTiter-Glo, NPC library, primary (AID 1117343;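 active = compounds that lower viability of the colon cancer cells in the luminescence readout, with no numeric limit stated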); settings: CellTiter-Glo luminescence; at 20 µM (top of the series)
[8] = NPC library primary testing for decreased DLD-1 cell viability via CellTiter-Glo (AID 1117346;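 active = compounds that lower survival of DLD-1 colon cancer cells in the luminescence readout, no cutoff given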); settings: DLD-1 viability, CellTiter-Glo luminescence; at 20 µM (top of the series)

OC[C@H]1O[C@@H]2O[C@H]3[C@H](O)[C@@H](O)[C@@H](O[C@H]4[C@H](O)[C@@H](O)[C@@H](O[C@H]5[C@H](O)[C@@H](O)[C@@H](O[C@H]6[C@H](O)[C@@H](O)[C@@H](O[C@H]7[C@H](O)[C@@H](O)[C@@H](O[C@H]8[C@H](O)[C@@H](O)[C@@H](O[C@H]1[C@H](O)[C@H]2O)O[C@@H]8CO)O[C@@H]7CO)O[C@@H]6CO)O[C@@H]5CO)O[C@@H]4CO)O[C@@H]3CO
inactive: nuclear beta-catenin stimulation ([1]; at 10 µM) 0.1% | insulin secretion stimulation [2] 1.1% | viability decrease [3] -5.9% | tube area decrease [4] 2.3% | GLP1 secretion stimulation [5] -1.9% | inhibition of viability [6] 1.17% | viability decrease (inhibition) [7] 21% | viability decrease (inhibition) [8] -3.7%
0.5%: nuclear beta-catenin stimulation ([1]; stimulation, at 2 µM)

CC(=O)O[C@@H]1CC2C3CCc4cc(OC(=O)c5ccccc5)ccc4C3CCC2(C)[C@H]1OC(C)=O (stereo not given in full)
1.1%: nuclear beta-catenin stimulation ([1]; stimulation, at 2 µM)
inactive: nuclear beta-catenin stimulation ([1]; at 10 µM) 0.7% | insulin secretion stimulation [2] 0.5% | viability decrease [3] -39.7% | tube area decrease [4] 27.8% | GLP1 secretion stimulation [5] 2.1% | inhibition of viability [6] 0.9% | viability decrease (inhibition) [7] 47% | viability decrease (inhibition) [8] -13.5%

COc1ccc(/C(C)=C/C(=O)O)c(OC)c1
0.1%: nuclear beta-catenin stimulation ([1]; stimulation, at 2 µM)
inactive: nuclear beta-catenin stimulation ([1]; at 10 µM) 1.2% | insulin secretion stimulation [2] -0.4% | viability decrease [3] 10.1% | tube area decrease [4] -9.3% | GLP1 secretion stimulation [5] 1.3% | inhibition of viability [6] -0.3% | viability decrease (inhibition) [7] -19.9% | viability decrease (inhibition) [8] -10.1%

C/C(=C(/OCCOc1ccc(Cl)cc1)c1ccc(Cl)cc1Cl)n1ccnc1
active: viability decrease [3] 102% | tube area decrease [4] 109% | inhibition of viability [6] 102% | viability decrease (inhibition) [7] 143% | viability decrease (inhibition) [8] 105%
inactive: nuclear beta-catenin stimulation ([1]; at 10 µM) 3.9% | insulin secretion stimulation [2] -0.7% | GLP1 secretion stimulation [5] 4.1%
1.3%: nuclear beta-catenin stimulation ([1]; stimulation, at 2 µM)

CC(C(=O)O)c1ccc(/C=C2\CCCCC2=O)cc1 (stereo not given)
inactive: nuclear beta-catenin stimulation ([1]; at 10 µM) 0% | insulin secretion stimulation [2] 0% | viability decrease [3] 5.4% | tube area decrease [4] 0.5% | GLP1 secretion stimulation [5] 2.1% | inhibition of viability [6] -19.6% | viability decrease (inhibition) [7] 25.5% | viability decrease (inhibition) [8] -23.7%
-1.5%: nuclear beta-catenin stimulation ([1]; stimulation, at 2 µM)

CN1CC(O)c2cc(N=NC(N)=O)c(O)cc21 (stereo not given)
inactive: nuclear beta-catenin stimulation ([1]; at 10 µM) 1.3% | insulin secretion stimulation [2] -1.7% | viability decrease [3] 2% | tube area decrease [4] -33% | GLP1 secretion stimulation [5] 2.9% | inhibition of viability [6] -4.6% | viability decrease (inhibition) [7] 4.9% | viability decrease (inhibition) [8] 2.4%
1.3%: nuclear beta-catenin stimulation ([1]; stimulation, at 2 µM)

NC(=O)NS(=O)(=O)c1ccc(Cl)cc1
16.9%: nuclear beta-catenin stimulation ([1]; stimulation, at 2 µM)
inactive: nuclear beta-catenin stimulation ([1]; at 10 µM) 1.1% | insulin secretion stimulation [2] 3.4% | viability decrease [3] -3.8% | tube area decrease [4] -14.2% | GLP1 secretion stimulation [5] -1.2% | inhibition of viability [6] 2.5% | viability decrease (inhibition) [7] -13.4% | viability decrease (inhibition) [8] -2.8%

CCCCCCCCCCCCCCCCCCNC(=O)OC1CCN(C(=O)OC[C@H](COC(=O)N(Cc2cccc[n+]2CC)C(=O)c2ccccc2OC)OC)CC1
inactive: nuclear beta-catenin stimulation ([1]; at 10 µM) 10.2%
active: insulin secretion stimulation [2] 117% | viability decrease [3] 110% | tube area decrease [4] 111% | GLP1 secretion stimulation [5] 213% | inhibition of viability [6] 112% | viability decrease (inhibition) [7] 131% | viability decrease (inhibition) [8] 101%
0.5%: nuclear beta-catenin stimulation ([1]; stimulation, at 2 µM)

CC(C)CCOC(=O)c1ccc(N(C)C)cc1
0.7%: nuclear beta-catenin stimulation ([1]; stimulation, at 2 µM)
inactive: nuclear beta-catenin stimulation ([1]; at 10 µM) 0% | insulin secretion stimulation [2] 0.4% | viability decrease [3] -16.7% | tube area decrease [4] -11.5% | GLP1 secretion stimulation [5] 1.7% | inhibition of viability [6] 19.9% | viability decrease (inhibition) [7] -6.9% | viability decrease (inhibition) [8] 10.3%

Cc1c(C)c2c(c(C)c1OC(=O)CCC(=O)OCCO)CC[C@@](C)(CCC[C@H](C)CCC[C@H](C)CCCC(C)C)O2
-0.6%: nuclear beta-catenin stimulation ([1]; stimulation, at 2 µM)
active: viability decrease [3] 116% | GLP1 secretion stimulation [5] 23% | inhibition of viability [6] 122% | viability decrease (inhibition) [7] 157% | viability decrease (inhibition) [8] 101%
inactive: nuclear beta-catenin stimulation ([1]; at 10 µM) 0% | insulin secretion stimulation [2] 0.25% | tube area decrease [4] 17.4%

CCC(C(=O)NC(=O)NC(C)=O)c1ccccc1 (stereo not given)
inactive: nuclear beta-catenin stimulation ([1]; at 10 µM) 0.9% | insulin secretion stimulation [2] 0.6% | tube area decrease [4] 7.5% | GLP1 secretion stimulation [5] -4.7% | inhibition of viability [6] 46.2% | viability decrease (inhibition) [8] 6.1%
active: viability decrease [3] 78.3% | viability decrease (inhibition) [7] 70.3%
0.2%: nuclear beta-catenin stimulation ([1]; stimulation, at 2 µM)

O=C1[C@@H]2[C@H]3CC[C@H](C3)[C@@H]2C(=O)N1CCCCN1CCN(c2ncccn2)CC1
34.2%: nuclear beta-catenin stimulation ([1]; stimulation, at 2 µM)
inactive: nuclear beta-catenin stimulation ([1]; at 10 µM) 10% | insulin secretion stimulation [2] 3.2% | viability decrease [3] -0.8% | tube area decrease [4] 0.8% | GLP1 secretion stimulation [5] 1.5% | inhibition of viability [6] 45.5% | viability decrease (inhibition) [7] 12.8% | viability decrease (inhibition) [8] 1.2%

C=CCNCCCCCC[N+](C)(C)C
0.4%: nuclear beta-catenin stimulation ([1]; stimulation, at 2 µM)
inactive: nuclear beta-catenin stimulation ([1]; at 10 µM) -1.4% | insulin secretion stimulation [2] -0.9% | viability decrease [3] -5.7% | tube area decrease [4] -1.9% | GLP1 secretion stimulation [5] -0.6% | inhibition of viability [6] -3.1% | viability decrease (inhibition) [7] -2.3% | viability decrease (inhibition) [8] -2.3%

CN[C@H](CC(C)C)C(=O)N[C@H]1C(=O)N[C@@H](CC(N)=O)C(=O)N[C@H]2C(=O)N[C@H]3C(=O)N[C@H](C(=O)N[C@H](C(=O)O)c4cc(O)cc(O)c4-c4cc3ccc4O)[C@H](O)c3ccc(c(Cl)c3)Oc3cc2cc(c3O[C@@H]2OC(CO)[C@@H](O)[C@H](O)[C@@H]2O[C@H]2C[C@](C)(N)[C@H](O)[C@H](C)O2)Oc2ccc(cc2Cl)[C@H]1O (stereo not given in full)
2.4%: nuclear beta-catenin stimulation ([1]; stimulation, at 2 µM)
inactive: nuclear beta-catenin stimulation ([1]; at 10 µM) -0.7% | insulin secretion stimulation [2] -0.1% | viability decrease [3] -6.3% | tube area decrease [4] 7.3% | GLP1 secretion stimulation [5] -0.9% | inhibition of viability [6] -1.3% | viability decrease (inhibition) [7] 5% | viability decrease (inhibition) [8] -10%

Nc1ccc(S(=O)(=O)NCc2ccccc2)cc1
1.8%: nuclear beta-catenin stimulation ([1]; stimulation, at 2 µM)
inactive: nuclear beta-catenin stimulation ([1]; at 10 µM) 0.8% | insulin secretion stimulation [2] -2.5% | viability decrease [3] -8.1% | tube area decrease [4] -5.2% | GLP1 secretion stimulation [5] 0.6% | inhibition of viability [6] -18.3% | viability decrease (inhibition) [7] 37.6% | viability decrease (inhibition) [8] 10.1%

Reference: PubChem BioAssay
